Out of some 5,500 compounds screened, about 2,000 (36%) were called active. Not shown: some 18% with an inconclusive outcome. No stated cut-off is given here; in the data, active means normalized growth mostly below about 0.91 (no sharp cut-off); inconclusive means no clear call, values can overlap the other calls; inactive means mostly above about 0.92. This is one part of the list.
Experiment: chemical genetic growth profiling, strain panel (AID 1159580);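 further: tested at 20 µM; growth read once vehicle control cultures reached saturation at 30 °C; 1 = growth at the plate median or of vehicle wells; lower values mean less growth of the strain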
Details: S. cerevisiae deletion strains, growth OD

Measured: normalized growth

C(=C\c1ccccc1)/CN1CCN(C(c2ccccc2)c2ccccc2)CC1
active: locus YER002W, strain NOP16, active compounds read low 1.09 [resistant]
inactive: locus YAL040C, strain CLN3, active compounds read low 0.995 | locus YCL061C, strain MRC1 (second series), active compounds read low 0.992 | locus YMR307W, strain GAS1, active compounds read low 0.998 | locus YNL153C, strain GIM3, active compounds read low 0.851 | locus YNL197C, strain WHI3, active compounds read low 1.11 | locus YNL224C, strain SQS1, active compounds read low 1.02 | locus YOR083W, strain WHI5 (second series), active compounds read low 0.99 | locus YPL055C, strain LGE1, active compounds read low 1

— PubChem BioAssay AID1159580 (chemical genetic matrix, 2015)
